In experiment [1] the target is 5'-AMP-activated protein kinase catalytic subunit alpha-2 (Homo sapiens) (UniProt P54646). The following applies: at 1 µM.
For experiment [2], the target named is T1, NUAK family SNF1-like kinase 1 (Homo sapiens) (UniProt O60285).
T1 sequence (whole entry): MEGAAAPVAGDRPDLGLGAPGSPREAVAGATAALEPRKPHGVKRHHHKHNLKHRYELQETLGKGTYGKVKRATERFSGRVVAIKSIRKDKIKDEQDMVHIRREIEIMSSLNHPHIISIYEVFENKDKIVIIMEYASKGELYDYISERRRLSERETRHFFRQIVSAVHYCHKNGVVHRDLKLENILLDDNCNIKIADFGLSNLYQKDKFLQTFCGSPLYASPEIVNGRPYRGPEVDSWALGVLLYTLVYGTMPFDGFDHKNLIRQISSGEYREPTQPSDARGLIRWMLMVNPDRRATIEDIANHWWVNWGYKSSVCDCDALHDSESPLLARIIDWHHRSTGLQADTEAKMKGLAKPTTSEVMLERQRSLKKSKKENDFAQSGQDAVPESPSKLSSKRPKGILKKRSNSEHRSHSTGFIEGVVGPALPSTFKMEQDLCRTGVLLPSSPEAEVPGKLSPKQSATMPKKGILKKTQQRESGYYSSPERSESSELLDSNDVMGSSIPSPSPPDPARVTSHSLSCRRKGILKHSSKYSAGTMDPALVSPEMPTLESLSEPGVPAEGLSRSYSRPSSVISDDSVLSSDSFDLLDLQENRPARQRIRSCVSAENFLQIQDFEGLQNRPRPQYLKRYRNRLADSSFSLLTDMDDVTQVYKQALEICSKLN
The following applies: at 0.1 µM.

The target of experiment [3] is T1, NUAK family SNF1-like kinase 1 (Homo sapiens). Particulars: at 1 µM.
For experiment [4], the target named is T2, Serine/threonine-protein kinase BRSK1 (Homo sapiens) (UniProt Q8TDC3).
T2 sequence (whole entry): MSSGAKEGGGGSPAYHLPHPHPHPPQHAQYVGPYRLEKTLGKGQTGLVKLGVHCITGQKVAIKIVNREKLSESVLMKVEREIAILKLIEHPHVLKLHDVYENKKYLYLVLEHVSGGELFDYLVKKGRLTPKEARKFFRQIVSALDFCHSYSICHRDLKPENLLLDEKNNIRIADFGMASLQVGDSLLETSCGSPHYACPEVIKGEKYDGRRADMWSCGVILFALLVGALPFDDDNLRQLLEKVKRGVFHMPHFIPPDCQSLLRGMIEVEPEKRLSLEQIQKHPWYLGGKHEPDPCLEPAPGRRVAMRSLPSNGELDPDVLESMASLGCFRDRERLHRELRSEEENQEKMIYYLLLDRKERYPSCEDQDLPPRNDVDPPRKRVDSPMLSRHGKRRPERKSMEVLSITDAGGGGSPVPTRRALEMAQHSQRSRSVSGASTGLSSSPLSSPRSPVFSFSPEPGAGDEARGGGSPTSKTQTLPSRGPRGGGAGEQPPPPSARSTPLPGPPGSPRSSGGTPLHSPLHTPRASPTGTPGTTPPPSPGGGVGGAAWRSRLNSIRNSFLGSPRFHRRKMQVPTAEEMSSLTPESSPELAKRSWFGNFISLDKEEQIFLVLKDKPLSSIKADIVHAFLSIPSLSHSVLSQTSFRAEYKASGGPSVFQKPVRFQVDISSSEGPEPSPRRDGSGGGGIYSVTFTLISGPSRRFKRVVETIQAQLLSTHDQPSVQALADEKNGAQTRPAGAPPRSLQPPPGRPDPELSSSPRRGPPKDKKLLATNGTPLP
The following applies: at 0.1 µM.

Experiment [5] has as its target T2, Serine/threonine-protein kinase BRSK1 (Homo sapiens). Particulars: at 1 µM.
The target in experiment [6] is T3, Serine/threonine-protein kinase BRSK2 (Homo sapiens) (UniProt Q8IWQ3).
T3 sequence (whole entry): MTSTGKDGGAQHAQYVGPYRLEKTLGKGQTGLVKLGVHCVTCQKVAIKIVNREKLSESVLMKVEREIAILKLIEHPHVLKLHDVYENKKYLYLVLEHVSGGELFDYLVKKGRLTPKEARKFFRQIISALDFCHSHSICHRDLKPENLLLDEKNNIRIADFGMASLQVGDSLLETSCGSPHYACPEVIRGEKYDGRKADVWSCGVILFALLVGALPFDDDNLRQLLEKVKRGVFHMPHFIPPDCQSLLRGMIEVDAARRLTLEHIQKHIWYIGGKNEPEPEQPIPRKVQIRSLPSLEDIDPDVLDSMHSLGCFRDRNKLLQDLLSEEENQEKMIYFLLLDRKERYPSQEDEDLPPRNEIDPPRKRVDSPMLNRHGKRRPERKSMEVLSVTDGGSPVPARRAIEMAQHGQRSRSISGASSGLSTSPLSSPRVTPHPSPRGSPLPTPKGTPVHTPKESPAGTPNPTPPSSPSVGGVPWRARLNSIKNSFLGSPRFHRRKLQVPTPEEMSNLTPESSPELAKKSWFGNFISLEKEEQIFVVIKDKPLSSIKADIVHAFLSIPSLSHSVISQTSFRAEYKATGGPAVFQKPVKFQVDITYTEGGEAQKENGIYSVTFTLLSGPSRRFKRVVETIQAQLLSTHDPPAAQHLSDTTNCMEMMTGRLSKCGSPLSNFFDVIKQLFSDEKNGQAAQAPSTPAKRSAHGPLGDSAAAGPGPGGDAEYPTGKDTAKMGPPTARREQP
The following applies: at 0.1 µM.

The target in experiment [7] is T3, Serine/threonine-protein kinase BRSK2 (Homo sapiens). The following applies: at 1 µM.
Experiment [8] addresses Calcium/calmodulin-dependent protein kinase type 1D (Homo sapiens) (UniProt Q8IU85). Particulars: at 0.1 µM.
Experiment [9] shares this target. The following applies: at 1 µM.
The target in experiment [10] is Calcium/calmodulin-dependent protein kinase type II subunit alpha (Homo sapiens) (UniProt Q9UQM7). The following applies: at 0.1 µM.
Experiment [11] has the same target. The following applies: at 1 µM.
For experiment [12], the target named is Calcium/calmodulin-dependent protein kinase type II subunit delta (Homo sapiens) (UniProt Q13557). The following applies: at 0.1 µM.
For experiment [13] the target is unchanged. Particulars: at 1 µM.
For experiment [14], the target named is T4, Calcium/calmodulin-dependent protein kinase type IV (Homo sapiens) (UniProt Q16566).
T4 sequence (whole entry): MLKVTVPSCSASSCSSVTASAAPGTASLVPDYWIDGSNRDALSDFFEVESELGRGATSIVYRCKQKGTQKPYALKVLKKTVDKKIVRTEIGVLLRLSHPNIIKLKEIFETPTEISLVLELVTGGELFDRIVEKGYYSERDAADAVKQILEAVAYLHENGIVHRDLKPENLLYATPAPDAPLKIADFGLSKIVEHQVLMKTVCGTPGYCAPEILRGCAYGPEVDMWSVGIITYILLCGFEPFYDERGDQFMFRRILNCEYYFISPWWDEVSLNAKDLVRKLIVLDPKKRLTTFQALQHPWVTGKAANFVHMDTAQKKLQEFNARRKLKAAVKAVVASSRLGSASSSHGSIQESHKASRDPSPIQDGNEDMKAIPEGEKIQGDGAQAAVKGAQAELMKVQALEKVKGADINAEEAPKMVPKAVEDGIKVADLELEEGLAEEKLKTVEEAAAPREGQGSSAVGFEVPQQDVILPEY
Particulars: at 0.1 µM.

Experiment [15] addresses T4, Calcium/calmodulin-dependent protein kinase type IV (Homo sapiens). Particulars: at 1 µM.
For experiment [16], the target named is T5, Serine/threonine-protein kinase Chk1 (Homo sapiens) (UniProt O14757).
T5 sequence (whole entry): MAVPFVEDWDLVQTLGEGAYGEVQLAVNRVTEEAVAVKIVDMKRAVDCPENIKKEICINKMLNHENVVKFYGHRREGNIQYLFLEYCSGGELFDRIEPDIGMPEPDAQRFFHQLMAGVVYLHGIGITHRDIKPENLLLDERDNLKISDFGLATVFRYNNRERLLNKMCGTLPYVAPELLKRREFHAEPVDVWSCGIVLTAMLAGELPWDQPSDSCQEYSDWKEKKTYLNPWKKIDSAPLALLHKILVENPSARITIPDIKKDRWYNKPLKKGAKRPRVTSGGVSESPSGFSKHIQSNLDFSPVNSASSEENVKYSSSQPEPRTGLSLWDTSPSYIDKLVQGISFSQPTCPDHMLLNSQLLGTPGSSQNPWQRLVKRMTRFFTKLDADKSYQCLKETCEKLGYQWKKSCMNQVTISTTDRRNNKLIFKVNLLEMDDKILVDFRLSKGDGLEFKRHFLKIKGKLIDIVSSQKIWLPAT
The following applies: at 0.1 µM.

For experiment [17], the target named is T5, Serine/threonine-protein kinase Chk1 (Homo sapiens). Particulars: at 1 µM.
Experiment [18] deals with Serine/threonine-protein kinase Chk2 (Homo sapiens) (UniProt O96017). The following applies: at 0.1 µM.
For experiment [19] the target is unchanged. Particulars: at 1 µM.
Experiment [20] addresses Death-associated protein kinase 1 (Homo sapiens) (UniProt P53355). The following applies: at 0.1 µM.

Serine/threonine-protein kinase Chk2 (Homo sapiens), sequence (O96017 whole entry): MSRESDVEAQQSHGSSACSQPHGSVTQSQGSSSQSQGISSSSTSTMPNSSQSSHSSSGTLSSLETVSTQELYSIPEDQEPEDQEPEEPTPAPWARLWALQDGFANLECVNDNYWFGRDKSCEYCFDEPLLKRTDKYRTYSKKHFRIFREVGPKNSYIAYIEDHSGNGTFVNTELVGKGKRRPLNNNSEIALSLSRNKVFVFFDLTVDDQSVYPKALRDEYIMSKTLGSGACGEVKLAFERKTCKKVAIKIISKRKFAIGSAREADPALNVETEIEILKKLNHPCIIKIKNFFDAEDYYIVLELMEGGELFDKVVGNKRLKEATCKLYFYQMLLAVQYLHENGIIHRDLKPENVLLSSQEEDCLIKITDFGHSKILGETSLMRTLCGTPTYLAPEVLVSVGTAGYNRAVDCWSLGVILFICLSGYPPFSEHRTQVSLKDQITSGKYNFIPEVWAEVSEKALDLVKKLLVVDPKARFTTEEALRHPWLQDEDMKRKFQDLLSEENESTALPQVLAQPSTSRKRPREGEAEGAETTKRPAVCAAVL
Calcium/calmodulin-dependent protein kinase type II subunit delta (Homo sapiens), sequence (Q13557 whole entry): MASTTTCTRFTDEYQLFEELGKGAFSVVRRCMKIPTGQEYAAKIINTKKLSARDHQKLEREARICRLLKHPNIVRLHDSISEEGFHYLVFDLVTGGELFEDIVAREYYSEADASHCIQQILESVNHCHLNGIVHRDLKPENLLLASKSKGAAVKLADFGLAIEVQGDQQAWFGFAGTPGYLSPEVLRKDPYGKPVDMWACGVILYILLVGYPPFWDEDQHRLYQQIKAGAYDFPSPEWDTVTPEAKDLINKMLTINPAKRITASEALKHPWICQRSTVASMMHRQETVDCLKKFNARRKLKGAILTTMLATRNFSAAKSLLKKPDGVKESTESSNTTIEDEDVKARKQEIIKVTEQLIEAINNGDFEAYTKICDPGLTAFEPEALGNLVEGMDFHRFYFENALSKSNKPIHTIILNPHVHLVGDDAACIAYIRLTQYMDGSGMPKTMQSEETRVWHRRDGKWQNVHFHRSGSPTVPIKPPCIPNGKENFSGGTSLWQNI
Calcium/calmodulin-dependent protein kinase type II subunit alpha (Homo sapiens), sequence (Q9UQM7 whole entry): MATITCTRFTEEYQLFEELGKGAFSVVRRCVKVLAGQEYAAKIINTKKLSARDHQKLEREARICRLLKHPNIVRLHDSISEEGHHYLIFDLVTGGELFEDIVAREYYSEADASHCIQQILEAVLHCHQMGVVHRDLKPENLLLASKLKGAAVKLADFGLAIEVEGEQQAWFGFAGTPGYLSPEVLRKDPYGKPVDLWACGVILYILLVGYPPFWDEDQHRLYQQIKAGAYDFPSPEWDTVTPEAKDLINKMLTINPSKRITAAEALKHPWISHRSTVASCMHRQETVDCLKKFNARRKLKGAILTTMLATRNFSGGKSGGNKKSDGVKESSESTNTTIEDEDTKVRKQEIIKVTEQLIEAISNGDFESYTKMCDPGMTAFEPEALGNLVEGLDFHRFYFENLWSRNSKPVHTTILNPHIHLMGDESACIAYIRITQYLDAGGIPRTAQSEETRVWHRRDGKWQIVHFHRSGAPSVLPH
Death-associated protein kinase 1 (Homo sapiens), sequence (P53355 whole entry, looked up): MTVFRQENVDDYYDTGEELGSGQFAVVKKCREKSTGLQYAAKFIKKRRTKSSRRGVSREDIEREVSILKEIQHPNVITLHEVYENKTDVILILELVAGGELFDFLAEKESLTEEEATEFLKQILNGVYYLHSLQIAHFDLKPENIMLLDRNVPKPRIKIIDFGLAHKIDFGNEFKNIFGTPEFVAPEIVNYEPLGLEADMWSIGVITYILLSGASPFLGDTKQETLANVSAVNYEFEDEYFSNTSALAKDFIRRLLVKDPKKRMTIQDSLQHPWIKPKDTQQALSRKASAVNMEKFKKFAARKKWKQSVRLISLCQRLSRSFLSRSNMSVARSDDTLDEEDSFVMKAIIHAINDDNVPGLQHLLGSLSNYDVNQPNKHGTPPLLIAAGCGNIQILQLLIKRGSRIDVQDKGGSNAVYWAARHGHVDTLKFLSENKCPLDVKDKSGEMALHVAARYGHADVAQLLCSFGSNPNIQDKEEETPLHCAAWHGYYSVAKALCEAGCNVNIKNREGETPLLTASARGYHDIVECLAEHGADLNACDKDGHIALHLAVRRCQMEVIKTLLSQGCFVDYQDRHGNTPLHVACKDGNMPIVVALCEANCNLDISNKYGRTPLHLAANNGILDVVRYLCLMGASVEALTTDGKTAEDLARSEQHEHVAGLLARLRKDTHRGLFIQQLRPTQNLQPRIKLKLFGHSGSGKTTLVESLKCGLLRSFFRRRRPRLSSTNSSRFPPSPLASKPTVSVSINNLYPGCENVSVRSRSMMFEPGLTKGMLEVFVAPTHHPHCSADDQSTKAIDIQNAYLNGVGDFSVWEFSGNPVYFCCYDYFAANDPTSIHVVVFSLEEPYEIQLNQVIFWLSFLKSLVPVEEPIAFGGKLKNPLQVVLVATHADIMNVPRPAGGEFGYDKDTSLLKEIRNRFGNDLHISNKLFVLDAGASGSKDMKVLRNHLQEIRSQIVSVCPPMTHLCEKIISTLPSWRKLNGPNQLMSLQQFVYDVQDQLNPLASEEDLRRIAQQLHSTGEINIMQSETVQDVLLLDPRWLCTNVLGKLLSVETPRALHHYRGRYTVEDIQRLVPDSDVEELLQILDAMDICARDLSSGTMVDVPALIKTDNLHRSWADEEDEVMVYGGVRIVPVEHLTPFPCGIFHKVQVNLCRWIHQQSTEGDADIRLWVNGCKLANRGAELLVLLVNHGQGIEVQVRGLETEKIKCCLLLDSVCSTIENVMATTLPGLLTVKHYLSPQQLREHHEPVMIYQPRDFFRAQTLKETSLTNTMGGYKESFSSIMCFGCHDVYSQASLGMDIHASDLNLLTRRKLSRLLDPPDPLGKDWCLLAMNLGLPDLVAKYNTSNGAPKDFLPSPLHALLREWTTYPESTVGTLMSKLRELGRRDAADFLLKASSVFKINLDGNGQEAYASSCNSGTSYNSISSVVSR
Calcium/calmodulin-dependent protein kinase type 1D (Homo sapiens), sequence (Q8IU85 whole entry, looked up): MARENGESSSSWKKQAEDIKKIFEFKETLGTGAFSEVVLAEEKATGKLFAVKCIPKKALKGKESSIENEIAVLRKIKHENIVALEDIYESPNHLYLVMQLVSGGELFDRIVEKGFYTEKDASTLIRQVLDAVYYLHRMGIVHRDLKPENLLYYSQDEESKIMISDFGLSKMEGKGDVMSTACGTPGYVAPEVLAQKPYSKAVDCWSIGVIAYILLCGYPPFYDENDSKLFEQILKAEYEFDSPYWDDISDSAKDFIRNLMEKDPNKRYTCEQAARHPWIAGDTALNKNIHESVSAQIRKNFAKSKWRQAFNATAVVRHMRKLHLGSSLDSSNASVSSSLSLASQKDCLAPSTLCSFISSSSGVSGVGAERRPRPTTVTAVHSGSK
5'-AMP-activated protein kinase catalytic subunit alpha-2 (Homo sapiens), sequence (P54646 whole entry, looked up): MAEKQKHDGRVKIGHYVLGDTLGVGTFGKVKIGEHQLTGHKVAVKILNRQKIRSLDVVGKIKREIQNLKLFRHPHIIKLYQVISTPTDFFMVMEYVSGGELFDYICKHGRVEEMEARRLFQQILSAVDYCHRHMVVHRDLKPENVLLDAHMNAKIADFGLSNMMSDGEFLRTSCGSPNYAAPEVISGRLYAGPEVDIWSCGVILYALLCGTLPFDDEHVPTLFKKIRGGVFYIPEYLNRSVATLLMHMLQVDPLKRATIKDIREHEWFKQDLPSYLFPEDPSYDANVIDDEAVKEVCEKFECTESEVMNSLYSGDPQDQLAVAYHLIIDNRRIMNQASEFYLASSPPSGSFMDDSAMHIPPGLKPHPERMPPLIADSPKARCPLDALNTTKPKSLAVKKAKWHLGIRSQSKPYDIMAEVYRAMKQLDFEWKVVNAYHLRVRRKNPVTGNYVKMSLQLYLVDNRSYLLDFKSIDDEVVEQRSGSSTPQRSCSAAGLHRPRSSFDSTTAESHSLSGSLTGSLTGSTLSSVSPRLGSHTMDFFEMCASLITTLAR

As to `Nc1ncnc2occ(-c3ccc(NC(=O)Nc4cc(C(F)(F)F)cc(C(F)(F)F)c4)cc3)c12`, the inhibition (usually the relative decrease from the control value, in per cent) is 4.79% in [1]; 1.19% in experiment [2]; 2.22% in [3]; 1.78% in [4]; 3.44% in experiment [5]; 1.11% in experiment [6]. Moreover, the inhibition amounted to 0.11% in experiment [7]; 1.67% in experiment [8]; 4.38% in experiment [9]; 3.17% in experiment [10]; 2.09% in [11]; 2.95% in [12]. In addition, the inhibition was 1.63% in [13]; 0.17% in experiment [14]; 3.99% in [15]; 1.83% in [16]; 5.4% in [17]; 1.45% in [18]. Also, the inhibition in experiment [19] turned out to be 2.14%; in [20] it was 1.57%.

Turning to `CN(C)c1cc2c(Nc3ccc4nc(Cc5ccccc5)[nH]c4c3)ncnc2cn1`, the inhibition in experiment [1] amounted to 4.85%; in [2], 0.74%; in experiment [3], 1.76%; in experiment [4] it was 3.31%; in [5], 4.38%; in experiment [6], 3.85%. Also, the inhibition in experiment [7] is 4.52%; in [8] it was 1.13%; in experiment [9], 0.72%; in experiment [10], 4.11%; in experiment [11], 4.09%; in [12], 4.46%. In addition, the inhibition in [13] was 4.05%; in experiment [14] it was 1.47%; in [15] it was -2.01%; in [16], 7.31%; in experiment [17], 6.99%; in experiment [18] it was 2.75%. Further, the inhibition in experiment [19] is 9.92%; in experiment [20], 5.94%.

For the compound `O=C1NC(=O)C(c2ccc(Cl)cc2)=C1Nc1ccc(Cl)c(C(=O)O)c1`, the inhibition was -0.57% in experiment [1]; 1.82% in experiment [2]; 3.54% in [3]; -0.49% in [4]; 0.55% in [5]; 0.35% in experiment [6]. The inhibition was -1.78% in experiment [7]; -0.66% in [8]; 4.19% in experiment [9]; -2.83% in experiment [10]; -3.46% in [11]; -2.31% in experiment [12]. Also, the inhibition was 1.44% in [13]; 0.68% in experiment [14]; 0.51% in experiment [15]; -0.04% in experiment [16]; -1.22% in experiment [17]; -2% in experiment [18]. In addition, the inhibition is -1.93% in [19] and -1.53% in [20].

For `COc1cccc(-n2ncc3c(N/N=C/c4cccc(F)c4)ncnc32)c1`, the inhibition came to 6.48% in experiment [1]; 3.92% in experiment [2]; 2.83% in experiment [4]; 13.7% in experiment [5]; 2.69% in experiment [6]; 20.5% in experiment [7]. Moreover, the inhibition in [8] worked out at 0.51%; in experiment [9] it was 1.96%; in experiment [10], 1.19%; in experiment [11] it was 2.7%; in [12], 2.52%; in experiment [13], 16.1%. Also, the inhibition in [14] was 0.94%; in [15], 1.12%; in experiment [16], 1.95%; in experiment [17], 3.28%; in [18] it was 1.45%; in [19], 1.6%. In experiment [20], the inhibition was -0.52%.
